Test results taken from PubChem BioAssay (Tox21).
Inconclusive results are not listed. Active and inactive are the calls of the source. Unless noted, calls follow the shape of the full dose curve.

What was measured:
[1] = Nuclear factor erythroid 2-related factor 2/antioxidant responsive element (Nrf2/ARE) small molecule agonists: qHTS cell viability counter screen in human keratinocytes (AID 1919968; active = well fitted curve in the direction sought with a large enough effect in the repeat runs; an effect the other way counts as inactive or inconclusive; also: nearly all actives have a fitted effect of over 55% in size; also: potency is read from the fitted curve at half-maximal effect)
In short: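 Cytotoxicity was multiplexed with the Nrf2/ARE luciferase assay in the same wells. Stably transfected HaCaT keratinocytes were treated with test compounds for 23 h at 37 C. Cell viability was then measured by CellTiter-Fluor fluorescence.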

[2] = target: Gonadotropin-releasing hormone receptor (Homo sapiens) (UniProt P30968); assay: Human gonadotropin-releasing hormone receptor (GnRHR) small molecule agonists, calcium flux assay in GnRHR-HEK293 cells (AID 1920063); also: nearly all actives have a fitted effect of over 35% in size; also: potency is read from the fitted curve at half-maximal effect
Sequence of Gonadotropin-releasing hormone receptor (Homo sapiens) (P30968 whole entry, looked up): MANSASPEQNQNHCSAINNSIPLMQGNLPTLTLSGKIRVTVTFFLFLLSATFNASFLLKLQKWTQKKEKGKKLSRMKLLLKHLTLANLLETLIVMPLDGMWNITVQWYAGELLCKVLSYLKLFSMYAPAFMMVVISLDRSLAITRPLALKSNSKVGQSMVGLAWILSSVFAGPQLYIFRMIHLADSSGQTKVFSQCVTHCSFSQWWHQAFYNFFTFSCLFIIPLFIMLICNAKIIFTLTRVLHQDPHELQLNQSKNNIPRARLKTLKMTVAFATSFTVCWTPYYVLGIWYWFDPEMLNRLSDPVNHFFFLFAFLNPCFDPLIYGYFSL
In short: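 Agonist activity was measured as intracellular calcium flux in HEK293 cells engineered to stably express human GnRHR. After dye loading for 1 hour at 37 C, compounds in DMSO were added and fluorescence was followed for 3 minutes.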

[3] = target: KiSS-1 receptor (Homo sapiens) (UniProt Q969F8); assay: Human kisspeptin (KISS1R) small molecule agonists, calcium flux assay in KISS1R-HEK293 cells (AID 1920064; active = well fitted curve in the direction sought with a large enough effect in the repeat runs; an effect the other way counts as inactive or inconclusive)
Sequence of KiSS-1 receptor (Homo sapiens) (Q969F8 whole entry, looked up): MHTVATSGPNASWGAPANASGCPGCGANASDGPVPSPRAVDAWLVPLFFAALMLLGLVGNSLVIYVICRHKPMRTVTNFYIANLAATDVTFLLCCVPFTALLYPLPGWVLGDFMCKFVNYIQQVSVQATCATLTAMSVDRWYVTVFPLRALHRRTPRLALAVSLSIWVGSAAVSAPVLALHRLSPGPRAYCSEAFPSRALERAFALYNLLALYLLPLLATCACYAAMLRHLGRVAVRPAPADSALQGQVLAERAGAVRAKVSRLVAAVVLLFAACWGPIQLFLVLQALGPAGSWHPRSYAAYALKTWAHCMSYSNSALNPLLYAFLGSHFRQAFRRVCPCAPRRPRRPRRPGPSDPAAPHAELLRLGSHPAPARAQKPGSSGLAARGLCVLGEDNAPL
In short: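 Agonist activity is monitored as intracellular calcium rise in engineered HEK293 cells carrying human KISS1R. Cells are dye-loaded for 1 h at 37 C before compound addition, and fluorescence is recorded for 3 min.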

[4] = G protein-coupled receptor (GPCR) small molecule agonists, calcium flux assay: HEK293 wild type cell line counter screen (AID 1920065)
In short: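 Seed cells, incubate 18 h (37 C, 5% CO2); add calcium dye, 1 h at 37 C; pin-transfer compounds, ATP control or DMSO; read fluorescence 480/540 nm each second for 3 min.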

[5] = p53 small molecule agonists, cell-based qHTS assay with human liver microsomes: qHTS cell viability counter screen (AID 1963579); also: nearly all actives have a fitted effect of over 45% in size
In short: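 Metabolically activated exposure: compounds, human liver microsomes and NADPH (0.5 mg/mL final apiece) were added to p53RE-bla cells seeded 5 h earlier, left 16 h at 37 C, and then assessed for viability by CellTiter-Glo luminescence.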

[6] = p53 small molecule agonists, cell-based qHTS assay with rat liver microsomes: qHTS cell viability counter screen (AID 1963580); also: nearly all actives have a fitted effect of over 45% in size
In short: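 Rat liver microsome (0.5 mg/mL final) and NADPH (0.5 mg/mL final) co-incubation with compounds for 16 h at 37 C on HCT-116 p53RE-bla cells; cytotoxicity taken from intracellular ATP luminescence.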

[7] = p53 small molecule agonists, cell-based qHTS assay: qHTS cell viability counter screen (AID 1963581); also: nearly all actives have a fitted effect of over 45% in size
In short: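 Viability was counter-screened in parallel with the p53 agonist reporter by measuring intracellular ATP luminescence in the same HCT-116 p53RE-bla wells after 16 h compound treatment at 37 C.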

[8] = target: 5-hydroxytryptamine receptor 2A (Homo sapiens) (UniProt P28223); assay: 5-hydroxytryptamine receptor 2A (HTR2A) small molecule antagonists, cell-based qHTS assay (AID 1963586); also: nearly all actives have a fitted effect of over 45% in size
Sequence of 5-hydroxytryptamine receptor 2A (Homo sapiens) (P28223 whole entry, looked up): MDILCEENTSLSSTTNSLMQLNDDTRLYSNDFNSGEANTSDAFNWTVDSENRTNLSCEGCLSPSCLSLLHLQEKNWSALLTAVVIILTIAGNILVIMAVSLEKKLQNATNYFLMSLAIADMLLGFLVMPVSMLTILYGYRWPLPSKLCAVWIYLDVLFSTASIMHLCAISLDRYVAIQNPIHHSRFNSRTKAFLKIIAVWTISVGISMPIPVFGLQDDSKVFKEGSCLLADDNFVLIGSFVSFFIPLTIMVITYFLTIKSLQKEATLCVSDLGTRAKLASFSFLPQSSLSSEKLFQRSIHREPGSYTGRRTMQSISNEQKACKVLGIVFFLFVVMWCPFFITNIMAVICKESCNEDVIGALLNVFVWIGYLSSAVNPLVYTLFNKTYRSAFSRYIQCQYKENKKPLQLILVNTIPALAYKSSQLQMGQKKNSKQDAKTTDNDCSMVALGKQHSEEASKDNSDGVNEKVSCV
In short: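 CHO cells stably expressing human HTR2A were plated for 18 h at 37 C, then loaded with calcium dye for 1 h. Compounds were preincubated 5 min at room temperature before DOI (4 nM solution) was added. Kinetic fluorescence was read for 3 min.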

[9] = target: 5-hydroxytryptamine receptor 2A (Homo sapiens) (UniProt P28223); assay: 5-hydroxytryptamine receptor 2A (HTR2A) small molecule agonists, cell-based qHTS assay (AID 1963587); also: nearly all actives have a fitted effect of over 30% in size; also: potency is read from the fitted curve at half-maximal effect
In short: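 Kinetic calcium-flux fluorescence (2 min, 1 sec intervals) after compound addition in agonist mode. HTR2A-CHO cells were cultured 18 h, then dye-loaded 1 h at 37 C.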

[10] = target: Muscarinic acetylcholine receptor M1 (Homo sapiens) (UniProt P11229); assay: Cholinergic receptor muscarinic 1 (CHRM1) small molecule antagonists, cell-based qHTS assay (AID 1963588); also: nearly all actives have a fitted effect of over 40% in size
Sequence of Muscarinic acetylcholine receptor M1 (Homo sapiens) (P11229 whole entry, looked up): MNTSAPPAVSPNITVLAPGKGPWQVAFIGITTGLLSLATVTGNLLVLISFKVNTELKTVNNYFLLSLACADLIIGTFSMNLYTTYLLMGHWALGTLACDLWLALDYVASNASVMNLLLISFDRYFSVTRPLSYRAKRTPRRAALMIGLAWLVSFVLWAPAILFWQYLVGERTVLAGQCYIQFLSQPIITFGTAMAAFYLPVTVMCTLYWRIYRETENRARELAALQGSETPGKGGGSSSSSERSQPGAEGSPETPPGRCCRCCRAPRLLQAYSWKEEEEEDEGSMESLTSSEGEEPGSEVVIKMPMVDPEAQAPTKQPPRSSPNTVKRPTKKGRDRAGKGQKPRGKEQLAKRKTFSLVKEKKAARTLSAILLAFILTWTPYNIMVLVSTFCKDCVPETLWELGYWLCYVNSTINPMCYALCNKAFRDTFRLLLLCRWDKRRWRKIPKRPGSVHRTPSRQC
In short: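 Compounds were tested at 15 concentrations in three independent runs. Dye-loaded CHRM1-CHO cells were exposed 5 min at room temperature before stimulation by acetylcholine added at 50nM. Intracellular calcium was read kinetically on FDSS for 3 min.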

[11] = target: Muscarinic acetylcholine receptor M1 (Homo sapiens) (UniProt P11229); assay: Cholinergic receptor muscarinic 1 (CHRM1) small molecule agonists, cell-based qHTS assay (AID 1963589); also: nearly all actives have a fitted effect of over 35% in size
In short: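 Cells were plated and incubated 18 h at 37 C/5% CO2, loaded with calcium dye for 1 h at 37 C, then treated with compounds in DMSO. Fluorescence was recorded kinetically at 1 sec intervals.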

[12] = cAMP Responsive Elements (CRE) small molecule agonists, cell-based qHTS assay (AID 1963590)
In short: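 Cells carrying a CRE-driven beta-lactamase reporter (HEK 293T) are seeded, incubated overnight (18 h), and treated with test compounds for 3 h at 37 C; reporter activity is then detected with a FRET substrate after 2 h at room temperature.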

[13] = target: Beta-2 adrenergic receptor (Homo sapiens) (UniProt P07550); assay: Adrenergic beta2 receptor (ADRB2) small molecule antagonists, cell-based qHTS assay (AID 1963592); also: series mostly up to about 92 µM; nearly all actives have a fitted effect of over 50% in size
Sequence of Beta-2 adrenergic receptor (Homo sapiens) (P07550 whole entry, looked up): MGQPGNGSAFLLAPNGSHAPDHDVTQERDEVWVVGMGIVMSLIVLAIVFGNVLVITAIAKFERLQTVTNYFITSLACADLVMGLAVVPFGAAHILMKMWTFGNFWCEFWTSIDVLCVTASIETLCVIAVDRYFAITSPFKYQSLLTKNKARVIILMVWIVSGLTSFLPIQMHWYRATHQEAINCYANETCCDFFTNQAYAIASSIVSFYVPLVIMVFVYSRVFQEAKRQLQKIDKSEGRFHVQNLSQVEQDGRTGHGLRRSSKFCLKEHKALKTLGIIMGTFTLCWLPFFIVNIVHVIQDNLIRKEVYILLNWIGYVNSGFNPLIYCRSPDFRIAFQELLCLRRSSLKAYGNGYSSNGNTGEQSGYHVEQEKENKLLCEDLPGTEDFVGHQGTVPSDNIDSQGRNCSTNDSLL
In short: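 Assay format: CHO-ADRB2 cells, 18-20hr seeding at 37C/5% CO2, then compound plus 1nM isoproterenol agonist mix for 0.5hr RT. Homogeneous time-resolved fluorescence cAMP detection after 1hr, expressed as 665/615 nm ratio.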

[14] = target: D(2) dopamine receptor (Homo sapiens) (UniProt P14416); assay: Dopamine D2 receptor (DRD2) small molecule antagonists, cell-based qHTS assay (AID 1963595; active = well fitted inhibition curve with a large enough effect in the signal ratio in the repeat runs, with a control signal flat; the % refers to the signal ratio)
Sequence of D(2) dopamine receptor (Homo sapiens) (P14416 whole entry, looked up): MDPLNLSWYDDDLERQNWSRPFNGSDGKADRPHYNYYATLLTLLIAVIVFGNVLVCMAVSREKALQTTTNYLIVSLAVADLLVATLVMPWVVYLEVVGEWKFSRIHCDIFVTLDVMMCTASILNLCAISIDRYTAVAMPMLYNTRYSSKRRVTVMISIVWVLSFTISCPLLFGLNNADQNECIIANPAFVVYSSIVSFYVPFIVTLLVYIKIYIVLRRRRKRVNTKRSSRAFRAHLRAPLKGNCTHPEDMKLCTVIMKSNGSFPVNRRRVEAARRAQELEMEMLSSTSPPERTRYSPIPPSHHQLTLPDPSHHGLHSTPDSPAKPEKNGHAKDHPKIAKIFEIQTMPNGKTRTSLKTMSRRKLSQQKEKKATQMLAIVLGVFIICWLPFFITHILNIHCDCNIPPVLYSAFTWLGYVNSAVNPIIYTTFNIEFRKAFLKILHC
In short: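 Antagonist mode in DRD2-HEK293 cells: after compound addition with 0.1 mM Ro20-1724, cells received quinpirole (12 nM) and NKH477 (200 nM) for 30 min at room temperature; HTRF cAMP read after 1 h detection.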

[15] = p53 small molecule agonists, cell-based qHTS assay with rat liver microsomes (AID 1963578)
In short: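 Agonist mode in p53RE-bla reporter cells, with compounds co-incubated 16 h at 37 C alongside 0.5 mg/mL rat liver microsomes and 0.5 mg/mL NADPH (final), followed by a 2 h LiveBLAzer detection step.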

[16] = p53 small molecule agonists, cell-based qHTS assay (AID 1963582; active = well fitted activation curve with a large enough effect in the signal ratio in the repeat runs, not every such curve was filed as active; the % refers to the signal ratio)
In short: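 Cells carrying a p53-responsive bla reporter are treated with test compounds for 16 h at 37 C; beta-lactamase activity is then detected with LiveBLAzer B/G FRET substrate after 2 h at room temperature.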

[17] = cAMP Responsive Elements (CRE) small molecule antagonists, cell-based qHTS assay (AID 1963591; active = well fitted inhibition curve with a large enough effect in the signal ratio in the repeat runs, not every such curve was filed as active; the % refers to the signal ratio)
In short: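 Cells (CRE-bla HEK 293T, DMEM with 10% dialyzed FBS and 25 mM HEPES) are seeded and incubated 18 h. Compounds are added with NKH477 agonist at 0.25 uM final for 3 h, then FRET substrate for 2 h.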

[18] = target: Beta-2 adrenergic receptor (Homo sapiens) (UniProt P07550); assay: Adrenergic beta2 receptor (ADRB2) small molecule agonists, cell-based qHTS assay (AID 1963593);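 also: CHO cells stably overexpressing human ADRB2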
In short: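 CHO cells stably over-expressing ADRB2 were plated overnight at 37C, then dosed with compounds plus a stimulation mix containing 100uM IBMX and 25uM Ro-20-1724 for 0.5hr at room temperature. cAMP was measured by HTRF competition, 1hr.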

[19] = target: D(2) dopamine receptor (Homo sapiens) (UniProt P14416); assay: Dopamine D2 receptor (DRD2) small molecule agonists, cell-based qHTS assay (AID 1963594); also: nearly all actives have a fitted effect of over 35% in size
In short: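 cAMP accumulation in DRD2-HEK293 cells measured by HTRF after 1 h detection; compounds added 10 min before NKH477 (200nM […]) forskolin-analogue stimulation, 30 min at room temperature, with Ro20-1724 present at 0.1 mM final.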

Measured: Potency

Nc1c(Cl)c(Cl)c(Cl)c(Cl)c1Cl
not listed: [15] | [16] | [17] | [18] | [19]
inactive: all other assays above

C[C@H]1[C@@H]2Cc3ccc(O)cc3[C@@]1(C)CCN2C
not listed: [5] | [6] | [9] | [19]
inactive: all other assays above

c1cncc([C@@H]2CCCCN2)c1
not listed: [16] | [18]
inactive: all other assays above

C[C@H]1CC[C@@H]2[C@@H](C)[C@H]3[C@H](C[C@H]4[C@@H]5CC=C6CC(O[C@@H]7O[C@H](CO)[C@H](O)[C@H](O[C@@H]8O[C@H](CO)[C@@H](O)[C@H](O)[C@H]8O)[C@H]7O[C@H]7O[C@@H](C)[C@H](O)[C@@H](O)[C@H]7O)CC[C@]6(C)[C@H]5CC[C@]34C)N2C1 (stereo not given in full)
active: [1] 22.4 µM | [2] 10.1 µM | [9] 63.7 µM
not listed: [15] | [16] | [19]
inactive: all other assays above

CC(=O)O.CC(=O)O.CC(=O)O.CC(=O)O.CC(=O)O.CC(=O)O.CC(=O)O.O.O.[Cr].[Cr].[Cr]
not listed: [15] | [16]
inactive: all other assays above

CCC#N
not listed: [11] | [15] | [16]
inactive: all other assays above

CC(=O)NNc1ccccc1
not listed: [13] | [15] | [16] | [18]
inactive: all other assays above

CCC(=O)c1ccc(Cl)cc1
not listed: [13] | [15] | [16] | [18]
inactive: all other assays above
